Source: the supplement of paper PMC10981050
Values joined by “and” are separate entries in the source; they are usually repeats but may differ in a detail not shown here. Equal entries are not always repeated. Structures can show the parent of a compound that is named as a salt.

Assays:
Assay in all cases: cell viability relative to vehicle control; higher = less cytotoxic
Conditions in all cases: 10 µM
K562 = test system: K562
Procedure, shortened: (§1)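 Screening covered the Selleck bioactive, kinase and epigenetic probe libraries, less identity-inconsistent compounds, on CRISPR-edited mutant clones and isogenic wild-type clones of four leukaemia lines. Cells, at 2000 per well in 50 µL medium, received a single 10 µM acoustically dispensed dose. After 48 h the supernatant was removed and CellTiter-Glo luminescence was read. Viability was analysed in Genedata Screener as percent of the on-plate vehicle control.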

MARIMO = test system: MARIMO
Procedure, shortened: as §1

MOLM14 = test system: MOLM14
Procedure, shortened: as §1

OCI-AML2 = test system: OCI-AML2
Procedure, shortened: as §1

| Structure (SMILES) | cell viability (K562; SRSF2 genotype: SRSF2 P95H/wt) | cell viability (K562; SRSF2 genotype: SRSF2 wt/wt) [%] | cell viability (MARIMO; SRSF2 genotype: SRSF2 P95H/wt) [%] | cell viability (MARIMO; SRSF2 genotype: SRSF2 wt/wt) [%] | cell viability (MOLM14; SRSF2 genotype: SRSF2 P95H/wt) [%] | cell viability (MOLM14; SRSF2 genotype: SRSF2 wt/wt) [%] | cell viability (OCI-AML2; SRSF2 genotype: P95H/wt) [%] | cell viability (OCI-AML2; SRSF2 genotype: wt/wt) [%] |
| --- | --- | --- | --- | --- | --- | --- | --- | --- |
| Cc1cc(C)cc(C(=O)NOCCCCCC(=O)NO)c1 | 1.41% and 17.1% | 4.57 | 7.1 | 10.6 | 0.7 | 0.46 | 2.75 | 5.29 |
| N#Cc1ccc(COC[C@H]2O[C@@H](n3c(NCc4ccc(Cl)c(Cl)c4)nc4c(N)ncnc43)[C@H](O)[C@@H]2O)cc1 | 52% and 62.8% | 45.7 | 32.5 | 35.6 | 26 | 14.3 | 35.1 | 34.8 |
| Cc1nc(Nc2ncc(C(=O)Nc3c(C)cccc3Cl)s2)cc(N2CCN(CCO)CC2)n1 [Dasatinib] | 21.5% and 39.8% | 27.1 | 68.1 | 61.3 | 40.3 | 35.1 | 31.8 | 40.6 |
| CC(=O)OCC(=O)NCCCOc1cccc(CN2CCCCC2)c1 [Roxatidine acetate HCl] | 102% and 97.3% | 96.1 | 93.7 | 103 | 101 | 101 | 92 | 94.8 |
| CCOC(=O)NCCCC(=O)NCCc1ccccc1 | 102% and 97.9% | 98.8 | 105 | 109 | 100 | 105 | 108 | 106 |
| CCCCCCCCC[C@H](O)CC(=O)CCc1ccc(O)c(OC)c1 [10-Gingerol] | 92.4% and 91.5% | 98.5 | 91.1 | 92.4 | 90 | 94 | 82.5 | 82.4 |
| O=C(Nc1cccc(Cl)c1)Nc1ncc(CCNc2ncnc3ccsc23)s1 [SNS-314 Mesylate] | 63.5% and 68.5% | 75.3 | 68.8 | 76.5 | 18.7 | 12.8 | 28.2 | 30.8 |
| Cc1cccc(-c2[nH]c(CNc3ccccc3F)nc2-c2ccc3ncnn3c2)n1 | 94.6% and 103% | 99.9 | 102 | 109 | 95.2 | 98 | 111 | 114 |
| CC(C)(C#N)c1ccc(N2C(=O)OCc3cnc4ccc(-c5cnc6ccccc6c5)cc4c32)cc1 | 78.7% and 82.1% | 85.8 | 83 | 92.5 | 66 | 80.2 | 74.5 | 75.7 |
| N#Cc1ccc(C(c2ccc(C#N)cc2)n2cncn2)cc1 [Letrozole] | 95.7% and 97.2% | 91.9 | 91.9 | 94 | 96.8 | 92.3 | 87.5 | 90.1 |
| COc1cc2c(cc1OC(C)C)[C@H](c1ccc(Cl)cc1)N(c1ccc(N(C)C[C@H]3CC[C@H](N4CCN(C)C(=O)C4)CC3)cc1)C(=O)C2 | 68.8% and 72.1% | 68.4 | 67.8 | 71.8 | 0.15 | 0.13 | 0.22 | 2.94 |
| O=C(NOCC1CC1)c1ccc(F)c(F)c1Nc1ccc(I)cc1Cl | 74.9% and 78.8% | 69.2 | 37.4 | 35.4 | 39.2 | 30.4 | 39.5 | 46.5 |
| COC(=O)C1=C(C)NC(C)=C(C(=O)OCC(C)C)C1c1ccccc1[N+](=O)[O-] (stereo not given) [Nisoldipine] | 80.1% and 83.8% | 80.3 | 56.3 | 58.6 | 41.7 | 34.7 | 41.2 | 55.3 |
| CC(=O)N1CCN(CCOc2ccc(C3CCN(C4=Nn5c(nnc5C(F)(F)F)CC4)CC3)cc2)CC1 | 68.5% and 73% | 71.5 | 60.6 | 57.4 | 53.5 | 53.2 | 49.8 | 59.7 |
| CC(=O)OCCc1ccc(O)c(O)c1 [Hydroxytyrosol Acetate] | 93.5% and 95.4% | 104 | 85.5 | 98.6 | 95.7 | 103 | 108 | 110 |
| Cc1ccc(NC(=O)c2ccc(CN3CCN(C)CC3)cc2)cc1Nc1nccc(-c2cccnc2)n1 [Imatinib Mesylate (STI571)] | 11.9% and 25.7% | 16.7 | 103 | 104 | 80.7 | 94 | 82.3 | 78 |
| COc1ccccc1-c1cc(Nc2cccc(CS(N)(=O)=O)c2)ncn1 | 90.2% and 89.9% | 91.5 | 29.4 | 45.6 | 26.5 | 5.12 | 18.1 | 30 |
| Cn1cnc(-c2cc3nccc(Oc4ccc(NC(=S)NC(=O)Cc5ccccc5)cc4F)c3s2)c1 | 80.4% and 84.1% | 71.9 | 87.8 | 105 | 23.3 | 15.3 | 49.2 | 58.8 |
| COc1cc2ncnc(Oc3cccc(NC(=O)Nc4cc(C(C)(C)C(F)(F)F)on4)c3)c2cc1OC | 23.5% and 40.4% | 24.8 | 79.4 | 85 | 33.8 | 23.7 | 60.3 | 61.5 |
| Cc1cc(O)c(-c2ccc([C@@H](C)CN(C)C)cc2)c2c1[nH]c(=O)c1sccc12 | 9.34% and 22.8% | 14.7 | 1.85 | 1.17 | 0.25 | 0.22 | 0.39 | 7.84 |
